# Measured values taken from the supplement of paper PMC6555819.
# Tested on: RARa:RXR (NR concentration 270 nM, RXRa partner concentration 90 nM)
# Experiment: PBM binding z-score (relative to random genomic background probes); higher = stronger binding; sequences stand for … in GC…GCGATTGACAGCGTAGAATGAAGG
# Procedure, shortened: (§1)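 On custom Agilent 4×180K arrays, double-stranded probes with 34-nt variable regions carried direct-repeat seeds, single-nucleotide variants, half-site ablations or random human genomic background. Ligand-free nuclear receptor dimers were applied for 1 h, and binding was read with antibodies against each partner (one per run). Binding z-scores come from regression-normalized fluorescence, with the random background probes as reference.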
row,Sequence,PBM binding z-score
1,CAAACTAGGTCAAGGGGTCAAAGTCCGCTTCCCG,7.88
2,ATCGAAAGGTCGTGAGGTGAGTACACAGAAAGGC,4.33
3,CGAACTAGTTCAAGGACAGTGAATCTCCGCACGC,0.402
4,CCTGCTAGTTCAATGGTCAGCTAAAGCAGCTCGC,0.242
5,ATATGTAGGTTAGCGGGGGTCATTCAGACTAGGC,5.77
6,CGTCCAAGGTCAGCAGGTGAGTGAAAGCGACGTG,3.32
7,TAGCCTCGGTCATTGGGCCAGTATAGTACGCATC,-0.492
8,GCTAGTTGGTCAGTAAATGGTCACACACCGGTCG,0.368
9,AGACAAAGTTCAGGACGAGGTAACGTAAAGCACG,3.06
10,CGCACTAGGTCATTGACAGGACAGTGAATAGTAA,2.55
11,ATGGAAAGGTCGTGAGGTGAGTATACAGAAAGGC,4.64
12,ATATCTAGGTAAAAGTTCAGTGAATCCCGAGGAT,1.6
13,CCTACTGGGCCGAGGTCATTGATCAGTCAAAGCA,4.33
14,TTACCAAAGTGAAAGGTCGTTGATGCACGCCTTG,2.39
15,CCTAGTAGGTTATGGGGCATTCAGGCAACGGTGA,0.431
16,AGTCAAAGTTCATCTGGGTAACGTAAGATATGCT,3.69
17,TCTTGTAGATCAAAGGTCAAGAAAGCCGAAGCCT,6.09

# Tested on: RARa homodimer (NR concentration 270 nM)
# Experiment: as above
# Procedure, shortened: as §1
row,Sequence,PBM binding z-score
1,CCTAGTTGGTCAAGGTCACGCACGCTATAGGTAC,2.21
2,GATACAGGGTCATCTAGAGGCCAGAGTATGGAAA,0.58
3,AGTCAAAGTTCACTAGGTTACGTAAGATTCAGCT,2.05
4,CCAGACAGGTGAAAGGTAACTCACTCTGGTACGC,0.159
5,ATCTCTAGGTGAAAGTTCAGTGAATCCCGAGGAT,0.586
6,CAAACTAGGTCAAGGTCAAATTCGGTTTGTGCCA,2.26
7,CAAACTAGGTCACGAAAGGTCAAAATCGAATGAC,4.93
8,CCTACTGGGCCAAGGTCATTGACCAGTCAAAGCA,-0.225
9,TTAACAAGGTGAAAGGTCGTTGATGCACGCCTTG,-0.215
10,CCTGCTCGGTCAATGGTCAGCTAAAGCAGCTCGC,-0.686
11,CGTCAAAGTTCAAGGTAATGTAACAGAAAGCAGC,1.61
12,CAAACTAGGTCAAAGGTCAAAGACGAGCCAACCA,4.59
13,CCTACTGGGCCATTGAGAGGTCATTGATCATATG,0.245
14,CCTGCTAGTTCATGGTCAGCTAATCTACAGTATG,-0.814
15,TCTAGTTCGTCACGGAGGTCACACACGACGGGTA,2.71
16,AGAATGAGGTTAGCAAAGATCAGGGAAACGCTTG,0.53
17,TAGCCTAGGTCATTCAGGGGCTAGTATAGAAAGC,-0.106
18,ACTCGGAGGACAAAGGTAAGAGCTACGCCAGTGA,-0.128
19,TCATATAGGTAATCAGGTGAAAGTCCGTAAGTTA,1.28
20,CCTACTGGGCCAAAGGTCATTGACTCCAATGCTC,0.485

row,Sequence,PBM binding z-score
1,AAATGTAGGTTAAGGGTCATTCAGGTTGGTTCGC,2.02
2,GGAACTAGGGCAAAGTTGATAGCATCTGTCGACG,-0.192
3,CAAACTAGGTCAAGGGGTCAAAGTCCGCTTCCCG,1.67
4,ATCGAAAGGTCGTGAGGTGAGTACACAGAAAGGC,0.76
5,CGAACTAGTTCAAGGACAGTGAATCTCCGCACGC,-0.835
6,CCTGCTAGTTCAATGGTCAGCTAAAGCAGCTCGC,-0.645
7,ATATGTAGGTTAGCGGGGGTCATTCAGACTAGGC,1.94
8,CGTCCAAGGTCAGCAGGTGAGTGAAAGCGACGTG,0.593
9,TAGCCTCGGTCATTGGGCCAGTATAGTACGCATC,-0.437
10,GCTAGTTGGTCAGTAAATGGTCACACACCGGTCG,0.255
11,AGACAAAGTTCAGGACGAGGTAACGTAAAGCACG,0.776
12,CGCACTAGGTCATTGACAGGACAGTGAATAGTAA,0.834
13,ATGGAAAGGTCGTGAGGTGAGTATACAGAAAGGC,1.17
14,ATATCTAGGTAAAAGTTCAGTGAATCCCGAGGAT,1.5
15,CCTACTGGGCCGAGGTCATTGATCAGTCAAAGCA,-0.11
16,TTACCAAAGTGAAAGGTCGTTGATGCACGCCTTG,-0.107
17,CCTAGTAGGTTATGGGGCATTCAGGCAACGGTGA,0.456
18,AGTCAAAGTTCATCTGGGTAACGTAAGATATGCT,1.4
19,TCTTGTAGATCAAAGGTCAAGAAAGCCGAAGCCT,0.488

# Tested on: RARb:RXRa (NR concentration 270 nM, RXRa partner concentration 90 nM)
# Experiment: as above
# Procedure, shortened: as §1
row,Sequence,PBM binding z-score
1,CCTAGTTGGTCAAGGTCACGCACGCTATAGGTAC,4.31
2,GATACAGGGTCATCTAGAGGCCAGAGTATGGAAA,4.48
3,AGTCAAAGTTCACTAGGTTACGTAAGATTCAGCT,4.93
4,CCAGACAGGTGAAAGGTAACTCACTCTGGTACGC,1.26
5,ATCTCTAGGTGAAAGTTCAGTGAATCCCGAGGAT,3
6,CAAACTAGGTCAAGGTCAAATTCGGTTTGTGCCA,5.09
7,CAAACTAGGTCACGAAAGGTCAAAATCGAATGAC,5.41
8,CCTACTGGGCCAAGGTCATTGACCAGTCAAAGCA,3.45
9,TTAACAAGGTGAAAGGTCGTTGATGCACGCCTTG,3.09
10,CCTGCTCGGTCAATGGTCAGCTAAAGCAGCTCGC,2.28
11,CGTCAAAGTTCAAGGTAATGTAACAGAAAGCAGC,5.14
12,CAAACTAGGTCAAAGGTCAAAGACGAGCCAACCA,5.96
13,CCTACTGGGCCATTGAGAGGTCATTGATCATATG,2.82
14,CCTGCTAGTTCATGGTCAGCTAATCTACAGTATG,1.55
15,TCTAGTTCGTCACGGAGGTCACACACGACGGGTA,3.83
16,AGAATGAGGTTAGCAAAGATCAGGGAAACGCTTG,1.46
17,TAGCCTAGGTCATTCAGGGGCTAGTATAGAAAGC,3.76
18,ACTCGGAGGACAAAGGTAAGAGCTACGCCAGTGA,1.17
19,TCATATAGGTAATCAGGTGAAAGTCCGTAAGTTA,0.56
20,CCTACTGGGCCAAAGGTCATTGACTCCAATGCTC,4.53

row,Sequence,PBM binding z-score
1,AAATGTAGGTTAAGGGTCATTCAGGTTGGTTCGC,3.7
2,GGAACTAGGGCAAAGTTGATAGCATCTGTCGACG,1.48
3,CAAACTAGGTCAAGGGGTCAAAGTCCGCTTCCCG,5.46
4,ATCGAAAGGTCGTGAGGTGAGTACACAGAAAGGC,3.91
5,CGAACTAGTTCAAGGACAGTGAATCTCCGCACGC,1.53
6,CCTGCTAGTTCAATGGTCAGCTAAAGCAGCTCGC,1.49
7,ATATGTAGGTTAGCGGGGGTCATTCAGACTAGGC,3.55
8,CGTCCAAGGTCAGCAGGTGAGTGAAAGCGACGTG,4.87
9,TAGCCTCGGTCATTGGGCCAGTATAGTACGCATC,2.33
10,GCTAGTTGGTCAGTAAATGGTCACACACCGGTCG,1.2
11,AGACAAAGTTCAGGACGAGGTAACGTAAAGCACG,4.18
12,CGCACTAGGTCATTGACAGGACAGTGAATAGTAA,3.81
13,ATGGAAAGGTCGTGAGGTGAGTATACAGAAAGGC,4.41
14,ATATCTAGGTAAAAGTTCAGTGAATCCCGAGGAT,2.56
15,CCTACTGGGCCGAGGTCATTGATCAGTCAAAGCA,3.19
16,TTACCAAAGTGAAAGGTCGTTGATGCACGCCTTG,1.86
17,CCTAGTAGGTTATGGGGCATTCAGGCAACGGTGA,1.13
18,AGTCAAAGTTCATCTGGGTAACGTAAGATATGCT,4.81
19,TCTTGTAGATCAAAGGTCAAGAAAGCCGAAGCCT,4.74
